Results from PubChem BioAssay (NCATS).
Inconclusive results are not listed. Entries that show only a call come without a potency. Calls of active or inactive are those of the source. Calls come from the whole dose curve; as a rule, active = well fitted inhibition curve with a large enough effect; inconclusive = small, poorly fitted or top-dose-only effect, or effect the other way; inactive = no such curve, though single readings can be large or run the other way.
Potency is the fitted concentration of half-maximal effect.

Experiment: High Content Imaging Cell-Based qHTS for Inhibitors of the mTORC1 Signaling Pathway in MEF Cells (AID 2667)
Settings: series mostly up to 38.3 µM
Description: NIH Molecular Libraries Probe Production Centers Network [MLPCN]
NIH Chemical Genomics Center [NCGC]
Assay Submitter (PI): Blenis, John; Hoffman, Greg; Harvard University
NCGC Assay Overview: The mammalian target of rapamycin (mTOR) is an intracellular serine/threonine kinase Aberrant regulation of mTOR signaling plays a causative role in a number of human diseases, including cancer, benign tumors such as lymphangioleiomyomatosis (LAM) and Tuberous Sclerosis Complex (TSC), and metabolic diseases such as diabetes and obesity. This project aims to identify inhibitors of ribosomal protein S6 (rpS6) phosphorylation. The phosphorylation of rpS6 is a key event downstream of mTOR activation. The assay uses a phospho-specific antibody of phospho-rpS6 to detect inhibitors of mTOR activation. Mutations in the Tsc1 and Tsc2 genes are the underlying genetic lesions responsible for TSC, causing constitutive activation of the mTORC1 pathway and leading to profound effects on cell metabolism. Aberrant metabolism in cancer has recently received significant attention as a target to develop therapeutic agents in the treatment of cancer.1 As Tsc2-/- cells have lost the ability to respond to energy and growth factor deprivation, these cells are unable to properly down regulate cellular biosynthetic processes in response to metabolic stress, and are thus extremely sensitive to glucose deprivation-induced death.2 A central goal of this project is to explore the unique cell survival and metabolic properties of cells with Tsc1 or Tsc2 by screening for compounds that selectively target the Tsc2-/- MEFs by screening both Tsc2-/- and WT MEF cell lines. We hope to better understand these aspects of TSC physiology in order to exploit them for therapeutic benefit.
NCGC IN Cell Assay Protocol:
For quantitative high throughput analysis of mTORC1 signaling, we developed a cell-based assay for immuno-fluorescence based detection of rpS6 phosphorylation on the Acumen Explorer that will be used a platform for the primary small molecule screen. Mouse embryonic fibroblasts (MEFs) are cultured in 1536-well plates using DMEM + 10% FBS. Twenty-four hrs after plating, test compounds (solubilized in DMSO) are delivered and incubated with the cells for 24 hrs at 37 degree Celsius. Following the incubation, media with compound is aspirated and the cells are fixed in 4% paraformaldehyde (PFA) containing PBS + 0.2% TX-100. Next, PFA is aspirated, cells are washed two times with PBS plus 0.2% TX-100 and the cells are blocked for 1 hr at room temperature (blocking buffer: LiCOR Blocking Buffer plus 0.2% TX-100). This is followed by aspiration and staining with Alexa-488 conjugated-phospho-rpS6 Ser235/236 antibody for 2 hours at room temperature (Cell Signaling Technology # 4803, 1:50 dilution in blocking buffer). Cells are washed two times with PBS plus 0.2% TX-100, and stained with 10 uM propidium iodide (PI) for 20-25 minutes for cell number measurement (1:500 dilution of Hoescht staining is also added for IN Cell imaging). Active wells which are selected (based on Acumen results) are imaged on the IN Cell 1000 (GE Healthcare) using the D360/40X and HQ480/40X excitation filters for the Hoechst and Alexa-488 cytoplasmic stains, respectively. The fluorescence emission filters used were HQ460/40M and HQ535/50M for the Hoechst and Alexa-488 cytoplasmic stains, respectively. The normalized phospho-S6 staining is calculated as the ratio of […] for the single concentration rapamycin control ([…] nM) and DMSO columns. […] Inhibition of the pathway is defined based on the normalized phospho-S6 intensity in rapamycin treated cells. Each treatment is reported as the % positive cells in the well, where thresholds are defined by selecting wells with the highest and lowest signal and differentiating between the % non-active and % active populations. […]
For `NC(CCCCCP(=O)(O)O)C(=O)O` (stereo not given), the Potency was “inactive”. With `C[C@@H]1O[C@@H](O[C@H]2C[C@@H](O)[C@]3(CO)[C@@H]4C(CC[C@]3(O)C2)[C@@]2(O)CC[C@H]([C@@H]3COC(=O)C3)[C@@]2(C)C[C@H]4O)[C@H](O)[C@H](O)[C@H]1O` (stereo not given in full) the Potency was “inactive”. With `C=CCN1CC[C@]23c4c5ccc(O)c4O[C@H]2/C(=N/NC(=O)c2ccccc2)CC[C@@]3(O)[C@H]1C5` the Potency was “inactive”. In the case of `C[N+]1(C)C2CCC1CC(OC(=O)c1c[nH]c3ccccc13)C2` (stereo not given), the Potency is reported as “inactive”. With `CCCN(CCC)CCc1ccc(O)c(O)c1` the Potency was “inactive”. For `C[C@H](N)CN1CCc2ccc(Br)cc21`, the Potency was “inactive”. For `NCCc1c[nH]c2ccc(C(N)=O)cc12`, the Potency was “inactive”. For `C#CCN[C@H](C)Cc1ccccc1`, the Potency was “inactive”. With `N[C@@]1(C(=O)O)CC[C@@H](C(=O)O)C1` the Potency was “inactive”. With `CCCN(CCC)[C@H]1CCc2c(F)ccc(O)c2C1` the Potency was “inactive”. For `N[C@@H](Cn1ccc(=O)[nH]c1=O)C(=O)O`, the Potency was “inactive”. In the case of `C[N+]1(C)CCc2cc3c(cc2[C@H]1[C@@H]1OC(=O)c2c1ccc1c2OCO1)OCO3`, the Potency is reported as “inactive”. With `CC(Cc1ccc(OCC(=O)O)cc1)NCC(O)c1cccc(Cl)c1` (stereo not given) the Potency was “inactive”. In the case of `COc1ccc(CNC(=O)/C=C/c2ccc3[nH]cc(CCN(C)C)c3c2)cc1`, the Potency is reported as “inactive”. For `O=S1(=O)N(CCN2CC=C(c3c[nH]c4cc(F)ccc34)CC2)c2cccc3c2N1CCC3`, the Potency was “inactive”. In the case of `CCCN(CCC)C1Cc2cc(OC)c(OC)cc2C1`, the Potency is reported as “inactive”. For `COc1ccc2c(c1O)-c1cccc3c1[C@@H](C2)N(C)CC3`, the Potency was “inactive”. With `c1ccc2c(c1)[I+]c1ccccc1-2` the Potency was 0.0585 µM (active). In the case of `CN1CC[C@@]2(C)c3cc(OC(=O)Nc4ccccc4)ccc3N(C)[C@@H]12`, the Potency is reported as “inactive”. With `NCCc1ccc(S(=O)(=O)F)cc1` the Potency was “inactive”. In the case of `Cc1sc2ccccc2c1CC1=NCCN1`, the Potency is reported as “inactive”. With `O=[N+]([O-])/C=C/c1ccc2c(c1)OCO2` the Potency was 2.07 µM (active). With `CC(N)c1cccc(Cl)c1Cl` (stereo not given) the Potency was “inactive”. With `CN1C2CCC1CC(OC(c1ccccc1)c1ccccc1N)C2` (stereo not given) the Potency was “inactive”. In the case of `N[C@@H](CCl)C(=O)O`, the Potency is reported as “inactive”. For `CC(=O)NBr`, the Potency was “inactive”. For `CCCn1c(C)c(C(=O)c2ccc3ccccc3c2)c2ccccc21`, the Potency was “inactive”. In the case of `CC1(C(=O)O)C2CCC(O2)C1(C)C(=O)O` (stereo not given), the Potency is reported as 3.69 µM (active). With `COc1ccc2[nH]c3c(c2c1)CCNC3` the Potency was “inactive”. For `NC(N)=Nc1ccc2[nH]c3c(c2c1)C[C@@]1(O)[C@H]2Cc4ccc(O)c5c4[C@@]1(CCN2CC1CC1)[C@H]3O5`, the Potency was “inactive”. For `CCN(CCCl)Cc1ccccc1Br`, the Potency was “inactive”. In the case of `CCCN(CCC)[C@@H]1CCc2cccc(O)c2C1`, the Potency is reported as “inactive”. In the case of `NC(Cc1ccc(N(CCCl)CCCl)cc1)C(=O)O` (stereo not given), the Potency is reported as “inactive”. In the case of `Cc1o[nH]c(=O)c1CC(N)C(=O)O` (stereo not given), the Potency is reported as “inactive”. With `C=CCN(C1=NCCN1)c1c(Cl)cccc1Cl` the Potency was “inactive”. In the case of `CC(C)NP(=O)(NC(C)C)OP(=O)(NC(C)C)NC(C)C`, the Potency is reported as “inactive”. In the case of `COc1cc(CC(C)N)c(OC)cc1I` (stereo not given), the Potency is reported as “inactive”. With `CCCn1c(=O)c2[nH]c(C3CCCC3)nc2n(CCCOC(=O)c2ccc(S(=O)(=O)F)cc2)c1=O` the Potency was “inactive”. With `COc1ccc(OC)c(C(O)C(C)N)c1` (stereo not given) the Potency was “inactive”. For `Cc1[nH]c2ccc(O)cc2c1CCN`, the Potency was “inactive”.
